The text below walks through data of PubChem BioAssay (NCATS).

Molecules are shown by their SMILES. Records with an inconclusive call do not appear. Entries that show only a call come without a potency. Active and inactive are the calls of the source. The call rests on the fitted dose curve; in most records, active means well fitted inhibition curve with a large enough effect; inconclusive means small, poorly fitted or top-dose-only effect; inactive means flat fitted curve, though single readings scatter.
Potency means the concentration at half of the fitted maximal effect.

The subject of the first test is CP335. In words: qHTS profiling for inhibitors of Plasmodium falciparum proliferation (AID 504749). Further: nearly all actives have a fitted effect of over 60% in size. The note with it: P. falciparum in erythrocytes, SYBR Green DNA, 72 h; series mostly up to 28.7 µM. The essentials:
(§1)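 Three-day growth assay of blood-stage parasites in erythrocytes (0.3% parasitemia, 2.5% hematocrit) at 37 C, 5% CO2, quantified by SYBR Green DNA staining after overnight detergent lysis.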
(Quantitative high-throughput screening tests each substance at several concentrations.)
In the case of `COC(=O)C[C@](O)(CCCC(C)(C)O)C(=O)O[C@@H]1C(OC)=C[C@]23CCCN2CCc2cc4c(cc2[C@H]13)OCO4`, the Potency is 0.0213 µM (active).
The same measure, in the same setting: the same measure for `CC=CC1=C(C(=O)O)N2C(=O)[C@H](NC(=O)[C@H](N)c3ccc(O)cc3)[C@@H]2SC1`: “inactive”; for `C[C@H]1C[C@@H]2[C@@H]([C@@H](O)C[C@@]3(C)[C@H]2CC[C@]3(O)C(=O)CO)[C@@]2(C)C=CC(=O)C=C12`: “inactive”.
Consider `O=c1[nH]c(=O)n(C2CCCO2)cc1F` (stereo not given), for which the Potency entry was “inactive”.
The same measure, in the same setting: the same measure for `CC1(C)O[C@@H]2C[C@@H]3[C@H]4C[C@@H](F)C5=CC(=O)C=C[C@]5(C)[C@@]4(F)[C@@H](O)C[C@]3(C)[C@]2(C(=O)CO)O1`: “inactive”.
The same measure, in the same setting: the value for `Nc1ccn([C@@H]2CS[C@H](CO)O2)c(=O)n1` was “inactive”; that for `CN1c2cc(O)c(N=NC(N)=O)cc2CC1S(=O)(=O)O` (stereo not given) was “inactive”; that for `CC[C@H]1CN2CCc3cc(OC)c(OC)cc3[C@H]2C[C@@H]1C[C@@H]1NCCc2cc(OC)c(OC)cc21` was 0.379 µM (active).
In the case of `CC(C)(C)NC(=O)[C@H]1CN(Cc2cccnc2)CCN1C[C@@H](O)C[C@@H](Cc1ccccc1)C(=O)N[C@H]1c2ccccc2C[C@H]1O`, the Potency was 12 µM (active).
With `Nc1ccn([C@@H]2O[C@H](CO)[C@H](O)C2(F)F)c(=O)n1`, the Potency is 2.39 µM (active).
With `O=C(O)CO.[NH2-].[NH2-].[Pt+2]`, the Potency result was “inactive”.
For the compound `COC(=O)C1=C(C)NC(C)=C(C(=O)OCCN2CCN(C(c3ccccc3)c3ccccc3)CC2)C1c1cccc([N+](=O)[O-])c1` (stereo not given), the Potency was 1.69 µM (active).
`COc1c(N2C[C@@H]3CCCN[C@H]3C2)c(F)cc2c(=O)c(C(=O)O)cn(C3CC3)c12`: the Potency entry is “inactive”.
In the case of `CCC1=C[C@@H]2CN(C1)Cc1c([nH]c3ccccc13)[C@@](C(=O)OC)(c1cc3c(cc1OC)N(C)[C@@H]1[C@@](O)(C(=O)OC)[C@H](OC(C)=O)[C@]4(CC)C=CCN5CC[C@]31[C@@H]54)C2`, the Potency was 1.69 µM (active).
Still for that read-out and setting: the same measure for `Nc1ccc(S(=O)(=O)Nc2ncccn2)cc1`: “inactive”.

In a further test the test system is DFO2036. The test is described as above. The note with it: P. falciparum in erythrocytes, SYBR Green DNA, 72 h; series mostly up to 28.7 µM. The essentials:
as §1
Take `COC(=O)C[C@](O)(CCCC(C)(C)O)C(=O)O[C@@H]1C(OC)=C[C@]23CCCN2CCc2cc4c(cc2[C@H]13)OCO4`: the Potency was 0.0224 µM (active).
For the compound `CC=CC1=C(C(=O)O)N2C(=O)[C@H](NC(=O)[C@H](N)c3ccc(O)cc3)[C@@H]2SC1`, the Potency result is “inactive”.
Take `COc1cc(C(=O)NS(=O)(=O)c2ccccc2C)ccc1Cc1cn(C)c2ccc(NC(=O)OC3CCCC3)cc12`: the Potency result was “inactive”.
For `C[C@H]1C[C@@H]2[C@@H]([C@@H](O)C[C@@]3(C)[C@H]2CC[C@]3(O)C(=O)CO)[C@@]2(C)C=CC(=O)C=C12`, the Potency entry was “inactive”.
For the compound `O=c1[nH]c(=O)n(C2CCCO2)cc1F` (stereo not given), the Potency result is “inactive”.
Take `CC1(C)O[C@@H]2C[C@@H]3[C@H]4C[C@@H](F)C5=CC(=O)C=C[C@]5(C)[C@@]4(F)[C@@H](O)C[C@]3(C)[C@]2(C(=O)CO)O1`: the Potency entry was “inactive”.
As to `Nc1ccn([C@@H]2CS[C@H](CO)O2)c(=O)n1`, the Potency entry was “inactive”.
The same measure, in the same setting: the value for `CN1c2cc(O)c(N=NC(N)=O)cc2CC1S(=O)(=O)O` (stereo not given) was “inactive”; that for `CC[C@H]1CN2CCc3cc(OC)c(OC)cc3[C@H]2C[C@@H]1C[C@@H]1NCCc2cc(OC)c(OC)cc21` was 0.316 µM (active); that for `Nc1ccn([C@@H]2O[C@H](CO)[C@H](O)C2(F)F)c(=O)n1` was 0.282 µM (active).
Take `O=C(O)CO.[NH2-].[NH2-].[Pt+2]`: the Potency entry is “inactive”.
Still for that read-out and setting: the value for `COC(=O)C1=C(C)NC(C)=C(C(=O)OCCN2CCN(C(c3ccccc3)c3ccccc3)CC2)C1c1cccc([N+](=O)[O-])c1` (stereo not given) was 1.78 µM (active); that for `COc1c(N2C[C@@H]3CCCN[C@H]3C2)c(F)cc2c(=O)c(C(=O)O)cn(C3CC3)c12` was “inactive”; that for `CCC1=C[C@@H]2CN(C1)Cc1c([nH]c3ccccc13)[C@@](C(=O)OC)(c1cc3c(cc1OC)N(C)[C@@H]1[C@@](O)(C(=O)OC)[C@H](OC(C)=O)[C@]4(CC)C=CCN5CC[C@]31[C@@H]54)C2` was 2.51 µM (active).
On the same count and under the same terms, the value for `Nc1ccc(S(=O)(=O)Nc2ncccn2)cc1` was “inactive”.
